Structures are written as SMILES. Several values for one entry are separate records, joined by “and”; a condition that tells them apart may be missing. Identical values can stand only once. The source holds several records for some structures; these can differ, active in one and inactive in another. Activity calls are given as the source filed them.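 The calls were made as follows, unless noted: active = compounds killing one labelled cell type while sparing the other, by normalised counts and ratio limits, not self-fluorescent; inactive = the rest.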

Assay [1] in a line: EMT-state selective cytotoxicity in co-culture – imaging, PC-3E GFP, TEM4-18 mCherry, primary screen (AID 1345086).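 As to all read-outs here: cells exposed to compound for 72 h before imaging.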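 As to red/green cell ratio (normalised): normalised mesenchymal count divided by normalised epithelial count so high means epithelial killing.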 The note with it: PC-3E GFP / TEM4-18 mCherry co-culture, imaging cell counts, at 1 µM; for red/green cell ratio (normalised): actives lie on both sides, counts scaled to control wells, 1 = unselective.
Assay [2] is described as follows: compounds altering circadian rhythm period length – cell-based, LOPAC library, luminescence reporter (AID 2774; call rule not given here;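 also: values are relative to mean of DMSO wells on each plate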). To be noted: circadian reporter cells, at 7 µM, actives lie on both sides.
Assay [3] has as its system Hepatitis C virus NS3 helicase. Description: blockers of NS3h binding to ssDNA – biochemical, fluorescence polarization, LOPAC1280 library, primary screen (AID 687035; in the data active = inhibition above about 37%). To be noted: Purified HCV NS3 helicase, Cy5-dT15 ssDNA binding fluorescence polarization; stronger effect = higher value; concentration not given here. (In fluorescence polarisation assays a small probe gives low polarisation when free and higher when bound to something large.)

A short description of assay [4]: compounds altering Cy5-DNA-NS3h complex signal – biochemical, LOPAC1280, artefact control for HCV NS3 helicase inhibitor project (AID 687037; call rule not given here). To be noted: Cy5-DNA-NS3h complex fluorescence interference counterscreen. On the technique in general: The purpose of a counterscreen is to sort out artefacts and off-target activity.
Assay [5] deals with Aerobactin synthetase IucA (Klebsiella pneumoniae). Description: inhibition of K. pneumoniae IucA enzyme – biochemical, Tocris library, absorbance (AID 1345561; call rule not given here;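 also: 100% = enzyme without compound and 0% = no enzyme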). To be noted: purified IucA enzyme assay, absorbance (OD) read-out; stronger effect = lower value;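 tested at 8 µM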.
The nature of assay [6]: viability loss with induced miR-34 in A549 – imaging, A549 dox-inducible miR-34, nuclei and caspase counts, primary screen (AID 1347080;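 active = compounds whose cell count with miR-34 switched on is under 0.7 times the count with it off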). The note with it: A549 miR-34 inducible, Hoechst nuclei count, 48 h.
The nature of assay [7]: galactose survival enhancers in mitochondrial complex I cybrids – cell-based, galactose medium, ATP luminescence, primary screen (AID 1645843;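 active = z-score of at least 1.8 in each of two replicates, scored against plate mean and spread of sample wells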;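 also: positive z means more ATP and so rescue of galactose-driven cybrid death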). To be noted: complex I mutant cybrid cells, 72 h, stronger effect = higher value.
Setting [8] is: measured here: epithelial PC-3E GFP cell survival.
Where [9] appears, read: measured here: mesenchymal TEM4-18 mCherry cell survival.

Take `C[C@H]1[C@H]2CCC3C4CC=C5C[C@@H](N(C)C)CC[C@]5(C)C4CC[C@@]32CN1C` (stereo not given in full): in assay [1], the red/green cell ratio (normalised) was 0.93 (inactive). Besides, the normalised cell number was determined as 0.89 in assay [1] (setting [8]) and 0.83 in assay [1] (setting [9]).
The matching figures for `CO[C@@]1(NC(=O)C2SC(=C(C(N)=O)C(=O)O)S2)C(=O)N2C(C(=O)O)=C(CSc3nnnn3C)CSC21` (stereo not given in full): 0.96 (inactive), 1.21 and 1.17.
In the case of `CO[C@H]1C[C@H](O[C@H]2[C@H](C)[C@@H](O[C@@H]3O[C@H](C)C[C@H](N(C)C)[C@H]3O)[C@@H](C)C[C@]3(CO3)C(=O)[C@H](C)[C@@H](O)[C@@H](C)[C@@H](C)OC(=O)[C@@H]2C)O[C@@H](C)[C@@H]1O`, the red/green cell ratio (normalised) in assay [1] was 0.92 (inactive). For the same compound, the normalised cell number was found to be 1.06 in assay [1] (setting [8]) and 0.97 in assay [1] (setting [9]).
The matching figures for `CCC1OC(=O)[C@H](C)C(=O)[C@H](C)[C@@H](OC2O[C@H](C)C[C@H](N(C)C)[C@H]2O)[C@](C)(OC)C[C@@H](C)C(=O)[C@H](C)[C@H]2N(CCCCn3cnc(-c4cccnc4)c3)C(=O)O[C@@]12C` (stereo not given in full): 1.16 (inactive), 1.06 and 1.23.
Consider `COc1cc(/C=C/C(=O)/C=C(O)/C=C/c2ccc(O)c(OC)c2)ccc1O`, for which, in assay [1], the red/green cell ratio (normalised) is 1.04 (inactive). In addition, the figures for the normalised cell number in assay [1] (setting [8]) and in assay [1] (setting [9]) were 1.02 and 1.06, respectively.
Take `CC1(C)C(C(=O)O)N2C(=O)C[C@H]2S1(=O)=O` (stereo not given in full): in assay [1], the red/green cell ratio (normalised) is 0.69 (inactive). Besides, the normalised cell number turned out to be 1.22 in assay [1] (setting [8]) and 0.84 in assay [1] (setting [9]).
Consider `O=C(Nc1ccc(Cl)cc1)Nc1ccc(CO)cc1`, for which the red/green cell ratio (normalised) in assay [1] was 0.86 (inactive). In addition, the normalised cell number in assay [1] (setting [8]) is 1.29; in assay [1] (setting [9]), 1.11.
`O=C(O)c1ccccc1Nc1cccc(OCc2ccc3ccccc3n2)c1`: the period change in assay [2] was -0.125 h (inactive). Moreover, the inhibition in assay [3] is 0% (inactive). In assay [4], the fluorescence ratio (interference) was 1 (inactive). Besides, the red/green cell ratio (normalised) in assay [1] was 0.86 (inactive). Moreover, the results for the normalised cell number in assay [1] (setting [8]) and in assay [1] (setting [9]) were 1.35 and 1.16, respectively. Further, the remaining activity in assay [5] is 112% (inactive). Besides, the fold change was 0.992 (inactive) and 0.929 (inactive) in assay [6] (stronger effect = lower value, cell number ratio, induced over uninduced); 0.944 and 0.452 in assay [6] (measured here: relative caspase fold change +Dox/-Dox). Also, the cell count in assay [6] (measured here: total cells with miR-34 induction, stronger effect = lower value) is 9820 and 8230; in assay [6] (measured here: total cells without miR-34 induction) it was 9900 and 8860. Besides, the z-score in assay [7] was 2.17 (active) and -0.695 (inactive).
As to `C=C1C(=O)O[C@@H]2C(=O)O[C@@H](CCCCCCCC)[C@H]12`, the red/green cell ratio (normalised) in assay [1] was 0.86 (inactive). Besides, the results for the normalised cell number in assay [1] (setting [8]) and in assay [1] (setting [9]) were 1.04 and 0.89, respectively.
For `O=C(O)CCc1ccccc1O`, the red/green cell ratio (normalised) in assay [1] was 0.97 (inactive). Besides, the normalised cell number in assay [1] (setting [8]) came to 1.1; in assay [1] (setting [9]), 1.07.
For `C[C@@H]1[C@H](O)[C@@H](C)/C=C/C=C/C=C/C=C/C=C/C=C/C=C/[C@H](OC2O[C@H](C)[C@@H](O)[C@H](N)[C@@H]2O)C[C@@H]2O[C@](O)(C[C@@H](O)C[C@@H](O)[C@H](O)CC[C@@H](O)C[C@@H](O)CC(=O)O[C@H]1C)C[C@H](O)[C@H]2C(=O)O` (stereo not given in full) the same measures were 0.82 (inactive), 1.26 and 1.03.
Consider `O=C(NCC1O[C@@H](OC2C(NC(=O)c3ccccc3)C[C@@H](NC(=O)c3ccccc3)[C@H](OC3OC(COS(=O)(=O)O)[C@@H](OS(=O)(=O)O)[C@H](NC(=O)c4ccccc4)[C@H]3OS(=O)(=O)O)[C@H]2OS(=O)(=O)O)[C@H](OS(=O)(=O)O)[C@@H](OS(=O)(=O)O)C1OS(=O)(=O)O)c1ccccc1` (stereo not given in full), for which the red/green cell ratio (normalised) in assay [1] is 1.21 (inactive). For the same compound, the normalised cell number is 0.96 in assay [1] (setting [8]) and 1.16 in assay [1] (setting [9]).

The term inhibition denotes how much of the control response was suppressed. As usually defined, the remaining activity is the signal under treatment as a percentage of the control signal.
